Screens (PubChem)
The list is not random: actives were taken first. Their share in the collection is about 2.5%.
ULK1 inh – blocks human autophagy kinase ULK1 | AlphaScreen Atg13 phosphorylation by ULK1, luminescence | AID 1259251 | O75385 | 30,000 compounds, 1.9% hits | inhibition, % at 5.96 µM; in the data active = inhibition above about 43%;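 also: 0% = median of compound wells and 100% = no enzyme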
ASK1 primary – human ASK1 kinase inhibition, primary screen; AID 1159602; 22,000 compounds, 0.99% hits; inhibition, % at 7.44 µM; AlphaScreen MKK6 phosphorylation by ASK1, luminescence; in the data active = inhibition above about 35%;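 also: 0% = median of compound wells and 100% = no enzyme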
* hit, by the source's call; nt = not tested or not shown; ! = a repeat was not active.

SMILES	ULK1 inh	ASK1 primary
CC(=O)Nc1ccc(Nc2cc(N3CCCC3CO)nc(N)n2)cc1 (stereo unspecified)	9	-2
Cc1cccn2c(=O)c3c(nc12)CCN(C(=O)Cc1ccccc1)C3	12	nt
COc1ccc(CCNc2nc(Nc3cccc(N(C)C)c3)nc3c2ncn3Cc2ccc(C(F)(F)F)cc2)cc1	22	30
CCCCNC(=O)c1ccc(Cl)cc1O	43*!	nt
O=C(O/N=C/c1ccc(F)cc1)c1cccnc1C(F)(F)F	3	nt
Cc1ncn(-c2ccc(Nc3nccc(-c4ccc(N5CCOCC5)cc4)n3)cc2)n1	16	7
CC(C)n1cnc2c(Nc3ccccc3)nc(Nc3ccc4ncccc4c3)nc21	52*	0
CNS(=O)(=O)c1ccccc1Nc1cc(Nc2ccc(N3CCOCC3)cc2OC)ncc1C(F)(F)F	91*	8
COc1ccc(CCNC(=O)c2csc(Nc3ccncn3)n2)cc1	11	14
NC(C(=O)N1CCN(C(=O)Nc2ccc3[nH]ncc3c2)CC1)c1cccc(Cl)c1 (stereo unspecified)	16	-10
Cc1cnc(-c2ccc(C(=O)N3CCN(C)CC3)cc2)nc1NCCc1ccc(O)cc1	-4	-3
N#Cc1cc(-c2ccnc(Nc3ccc(N)cc3)n2)ccc1N1CCC(O)CC1	85*	8
c1ccc(OCCNc2nc(N3CCN(c4ccccn4)CC3)nc3c2ncn3-c2ccccc2)cc1	-11	18
O=C(NC1CC1)c1ccc(-c2cc(C(=O)NC3CC3)ccn2)cc1	4	-20
O=C(NC1CC1)c1ccc(-c2ncc(C(=O)NCc3cccnc3)s2)cc1	-10	-1
c1ccc(-n2cnc3c(NCc4cccnc4)nc(Nc4cccnc4)nc32)cc1	25	-10
O=C(CSc1ccc(S(=O)C(F)(F)F)cc1[N+](=O)[O-])N1CCOCC1 (stereo unspecified)	1	nt
CCN(CC)c1nc(NCCc2ccc(OC)cc2)nc(Nc2cccc(N(C)C)c2)n1	2	17
CC(=O)Nc1ccc2c(=O)cc(-c3ccccc3F)oc2c1	8	nt
CC(=O)c1ccc(NC(=O)Cc2ccc(Cl)s2)cc1	-8	nt
COc1ccc(CCNc2cc(C)nc(Nc3ccc(N4CCOCC4)cc3)n2)cc1	2	32
CNC(=O)c1ccccc1Nc1cc(Nc2ccc(N3CCOCC3)cc2C)ncc1C(F)(F)F	92*	-18
Cc1ncn(-c2ccc(Nc3nccc(-c4ccc(C#N)c(N5CCCC5)c4)n3)cc2)n1	-9	-4
O=C(NCCN1CCOCC1)c1cccc(-n2ncc3cc(Nc4ccccc4F)ccc32)c1	-31	-9
O=C(NC1CC1)c1ccc2nc(N3CCC(N4CCOCC4)CC3)sc2c1	-14	6
SMILES	ULK1 inh	ASK1 primary
NC(=O)c1ccc(Oc2nccc(-c3ccccc3)n2)cc1	-5	13
O=C(NCCO)c1ccc2nc(Nc3ccc(C(F)(F)F)cc3)sc2c1	-9	12
Cc1cnc(Nc2ccc(N3CCOCC3)cc2)nc1Nc1ccccc1C(N)=O	95*	-59
c1ccc(Oc2ccc(Nc3nc(N4CCOCC4)nc4c3ncn4-c3ccsc3)cc2)cc1	2	24
CCOC(=O)C(N)Cc1ccc(O)c(O)c1 (stereo unspecified)	66*	nt
CNC(=O)c1ccccc1Nc1cc(Nc2ccc(N3CCOCC3)cn2)ncc1C(F)(F)F	91*	-7
CNC(=O)c1ccccc1Nc1nc(Nc2ccc(N3CCOCC3)c(F)c2)ncc1Cl	90*	-60
Cc1ncn(-c2ccc(Nc3ncc4cccc(-c5cnn(CC6CC6)c5)c4n3)cc2)n1	64*	3
COc1cc(Nc2ncc(C)c(Nc3ccccc3)n2)cc(OC)c1OC	73*	15
CNS(=O)(=O)c1ccccc1Nc1cc(NC(=O)Cc2ccc(OC)cc2)ncc1C(F)(F)F	57*	30
CCCCCCCCCCCCCCCC(=O)OCCC1CCN(CCCN2c3ccccc3Sc3ccc(S(=O)(=O)N(C)C)cc32)CC1	-3	nt
c1cn(-c2ccc(Nc3nc(NC4CC4)c4ncn(-c5ccsc5)c4n3)cc2)cn1	53*	14
Cc1ncn(-c2ccc(Nc3nccc(-c4ccc(N5CCC(O)CC5)nc4)n3)cc2)n1	46*	0
O=C(NCc1ccccn1)C(=O)N/N=C/c1cccs1	10	nt
O=C(Nc1ccc(N2CCOCC2)cc1)c1cc(N2CCc3ccccc3C2)nc2ccccc12	50*	0
O=c1n(CC2CO2)c(=O)n(CC2CO2)c(=O)n1CC1CO1 (stereo unspecified)	8	nt
c1ccc(CNc2nc(N3CCN(Cc4ccc5c(c4)OCO5)CC3)nc3c2ncn3C2CCCCC2)cc1	8	6
c1ccc(Nc2nc(Nc3ccc(N4CCOCC4)cc3)nc3c2ncn3-c2ccsc2)cc1	41	29
Cc1ncn(-c2ccc(Nc3ncc4ccnc(-c5cnn(C)c5)c4n3)cc2)n1	10	0
Fc1ccc(-c2cc(N3CCN(c4ccccn4)CC3)nc(-c3cccnc3)n2)cc1	-1	nt
CC(C)S(=O)(=O)Nc1ccc(-c2ccnc(Nc3ccc(S(N)(=O)=O)cc3)n2)cc1	50*	-9
